# Measured values from article PMC11006913.
# Changes are numbered by the printed parent chain.
# Assays:
# Assay in all cases: PBM; 200 nM protein, PBS
# Settings in all cases: dsDNA, one strand shown
# HOXB9 [1] = target: HOXB9 (Homo sapiens, UniProt P17482 171-250, T197M)
# PAX4 [2] = target: T1, PAX4 (Homo sapiens, UniProt O43316 9-242, R200K)
# T1 sequence: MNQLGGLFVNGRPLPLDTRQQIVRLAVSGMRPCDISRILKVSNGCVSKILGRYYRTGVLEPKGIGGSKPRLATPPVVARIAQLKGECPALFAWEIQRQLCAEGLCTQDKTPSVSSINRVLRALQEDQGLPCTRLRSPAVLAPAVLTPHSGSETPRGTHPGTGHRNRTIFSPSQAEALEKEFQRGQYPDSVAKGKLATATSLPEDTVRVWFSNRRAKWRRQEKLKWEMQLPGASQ
# PRRX1 = PRRX1 (Homo sapiens, UniProt P54821 80-166, F113S)
# HOXB6 [3] = target: HOXB6 (Homo sapiens, UniProt P17509 132-218, K202E)
# HOXB9 [4] = target: HOXB9 (Homo sapiens, UniProt P17482 171-250)
# ALX3 [5] = target: ALX3 (Homo sapiens, UniProt O95076 139-225, N203Q)
# HOXC9 [6] = target: HOXC9 (Homo sapiens, UniProt P31274 178-260, R193K)
# PAX4 [7] = target: T2, PAX4 (Homo sapiens, UniProt O43316 9-242, F177V)
# T2 sequence: T1 sequence with F169V, K192R
# PAX4 [8] = target: T3, PAX4 (Homo sapiens, UniProt O43316 9-242, F177Y)
# T3 sequence: T1 sequence with F169Y, K192R
# HOXB9 [9] = target: HOXB9 (Homo sapiens, UniProt P17482 171-250, R186Q)
# HOXC9 [10] = target: HOXC9 (Homo sapiens, UniProt P31274 178-260, R222W)
# PAX4 [11] = target: T4, PAX4 (Homo sapiens, UniProt O43316 9-242, R227W)
# T4 sequence: T1 sequence with K192R, R219W
# ALX3 [12] = target: ALX3 (Homo sapiens, UniProt O95076 139-225, N203S)
# HOXC10 [13] = target: HOXC10 (Homo sapiens, UniProt Q9NYD6 254-340)
# ALX4 = ALX4 (Homo sapiens, UniProt Q9H161 200-286, Q225E)
# HOXD13 [14] = target: HOXD13 (Homo sapiens, UniProt P35453 263-343, T313R)
# HOXD13 [15] = target: HOXD13 (Homo sapiens, UniProt P35453 263-343)
# HOXC10 [16] = target: HOXC10 (Homo sapiens, UniProt Q9NYD6 254-340, K271E)
# HOXD13 [17] = target: HOXD13 (Homo sapiens, UniProt P35453 263-343, T313A)
# HOXC9 [18] = target: HOXC9 (Homo sapiens, UniProt P31274 178-260, K195R)
# HOXC9 [19] = target: HOXC9 (Homo sapiens, UniProt P31274 178-260)
# PROP1 [20] = target: PROP1 (Homo sapiens, UniProt O75360 56-141)
# PROP1 [21] = target: PROP1 (Homo sapiens, UniProt O75360 56-141, R99H)
# PROP1 [22] = target: PROP1 (Homo sapiens, UniProt O75360 56-141, F88S)
# NKX3-2 [23] = target: NKX3-2 (Homo sapiens, UniProt P78367 192-278, P234S)
# NKX3-2 [24] = target: NKX3-2 (Homo sapiens, UniProt P78367 192-278)
# HOXB6 [25] = target: HOXB6 (Homo sapiens, UniProt P17509 132-218)
# PAX4 [26] = target: T5, PAX4 (Homo sapiens, UniProt O43316 9-242)
# T5 sequence: T1 sequence with K192R
# PAX4 [27] = target: T6, PAX4 (Homo sapiens, UniProt O43316 9-242, R200Q)
# T6 sequence: T1 sequence with K192Q
# HOXA7 [28] = target: HOXA7 (Homo sapiens, UniProt P31268 116-202)
# HOXA4 [29] = target: HOXA4 (Homo sapiens, UniProt Q00056 201-287, R217L)
# MSX2 = MSX2 (Homo sapiens, UniProt P35548 130-214, R199I)
# HOXA7 [30] = target: HOXA7 (Homo sapiens, UniProt P31268 116-202, W177C)
# HOXA4 [31] = target: HOXA4 (Homo sapiens, UniProt Q00056 201-287, W262F)
# Chain of HOXA4 (Homo sapiens, UniProt Q00056 201-287, W262F) (Q00056 201-287 W262F): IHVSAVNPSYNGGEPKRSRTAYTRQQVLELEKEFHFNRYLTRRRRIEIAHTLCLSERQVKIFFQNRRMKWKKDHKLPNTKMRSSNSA
# Chain of HOXC10 (Homo sapiens, UniProt Q9NYD6 254-340) (Q9NYD6 254-340): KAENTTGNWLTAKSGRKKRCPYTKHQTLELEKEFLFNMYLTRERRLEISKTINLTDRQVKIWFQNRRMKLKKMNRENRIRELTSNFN
# Chain of HOXB9 (Homo sapiens, UniProt P17482 171-250, R186Q) (P17482 171-250 R186Q): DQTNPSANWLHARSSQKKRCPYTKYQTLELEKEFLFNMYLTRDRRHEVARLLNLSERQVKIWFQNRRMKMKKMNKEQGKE
# Chain of HOXC10 (Homo sapiens, UniProt Q9NYD6 254-340, K271E) (Q9NYD6 254-340 K271E): as the sequence (Q9NYD6 254-340) above, with K18E counted along it
# Chain of HOXC9 (Homo sapiens, UniProt P31274 178-260, R222W) (P31274 178-260 R222W): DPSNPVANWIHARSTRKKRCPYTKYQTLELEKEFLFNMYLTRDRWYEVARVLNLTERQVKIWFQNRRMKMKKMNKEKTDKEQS
# Chain of HOXB6 (Homo sapiens, UniProt P17509 132-218, K202E) (P17509 132-218 K202E): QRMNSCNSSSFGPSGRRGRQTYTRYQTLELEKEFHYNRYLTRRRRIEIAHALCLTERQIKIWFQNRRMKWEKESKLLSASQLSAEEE
# Chain of HOXB9 (Homo sapiens, UniProt P17482 171-250) (P17482 171-250): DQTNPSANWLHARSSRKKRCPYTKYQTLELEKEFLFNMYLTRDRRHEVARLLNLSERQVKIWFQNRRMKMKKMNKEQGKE
# Chain of HOXB9 (Homo sapiens, UniProt P17482 171-250, T197M) (P17482 171-250 T197M): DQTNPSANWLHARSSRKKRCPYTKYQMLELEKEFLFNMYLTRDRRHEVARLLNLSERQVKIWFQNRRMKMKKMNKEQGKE
# Chain of PROP1 (Homo sapiens, UniProt O75360 56-141, R99H) (O75360 56-141 R99H): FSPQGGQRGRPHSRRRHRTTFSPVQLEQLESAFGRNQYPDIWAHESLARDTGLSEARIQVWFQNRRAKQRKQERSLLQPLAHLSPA
# Chain of PROP1 (Homo sapiens, UniProt O75360 56-141) (O75360 56-141): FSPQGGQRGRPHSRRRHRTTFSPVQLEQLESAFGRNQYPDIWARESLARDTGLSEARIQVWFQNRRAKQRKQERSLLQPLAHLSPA
# Chain of HOXC9 (Homo sapiens, UniProt P31274 178-260, R193K) (P31274 178-260 R193K): as the sequence (P31274 178-260 R222W) above, with R16K, W45R counted along it
# Chain of HOXD13 (Homo sapiens, UniProt P35453 263-343, T313A) (P35453 263-343 T313A): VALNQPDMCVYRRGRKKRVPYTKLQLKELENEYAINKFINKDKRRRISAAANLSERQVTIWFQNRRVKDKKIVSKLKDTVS
# Chain of HOXA7 (Homo sapiens, UniProt P31268 116-202, W177C) (P31268 116-202 W177C): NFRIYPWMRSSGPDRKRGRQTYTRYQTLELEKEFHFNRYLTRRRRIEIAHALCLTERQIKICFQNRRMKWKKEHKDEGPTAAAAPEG
# Chain of PROP1 (Homo sapiens, UniProt O75360 56-141, F88S) (O75360 56-141 F88S): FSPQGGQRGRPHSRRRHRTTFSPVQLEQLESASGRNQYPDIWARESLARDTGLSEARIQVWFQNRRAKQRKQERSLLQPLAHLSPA
# Chain of HOXB6 (Homo sapiens, UniProt P17509 132-218) (P17509 132-218): as the sequence (P17509 132-218 K202E) above, with E71K counted along it
# Chain of PRRX1 (P54821 80-166 F113S): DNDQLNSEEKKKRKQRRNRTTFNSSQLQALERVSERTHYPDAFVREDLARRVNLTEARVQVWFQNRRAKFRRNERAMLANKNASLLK
# Chain of HOXD13 (Homo sapiens, UniProt P35453 263-343, T313R) (P35453 263-343 T313R): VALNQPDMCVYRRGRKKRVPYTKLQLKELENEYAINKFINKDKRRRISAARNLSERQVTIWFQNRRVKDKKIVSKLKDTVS
# Chain of HOXD13 (Homo sapiens, UniProt P35453 263-343) (P35453 263-343): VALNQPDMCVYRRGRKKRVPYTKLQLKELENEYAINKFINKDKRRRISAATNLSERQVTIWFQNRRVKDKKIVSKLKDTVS
# Chain of HOXA7 (Homo sapiens, UniProt P31268 116-202) (P31268 116-202): as the sequence (P31268 116-202 W177C) above, with C62W counted along it
# Chain of ALX3 (Homo sapiens, UniProt O95076 139-225, N203S) (O95076 139-225 N203S): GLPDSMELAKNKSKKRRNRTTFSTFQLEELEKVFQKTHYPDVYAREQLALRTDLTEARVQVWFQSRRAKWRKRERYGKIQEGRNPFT
# Chain of MSX2 (P35548 130-214 R199I): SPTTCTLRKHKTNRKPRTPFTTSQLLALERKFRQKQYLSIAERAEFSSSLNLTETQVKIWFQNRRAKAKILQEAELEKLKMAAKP
# Chain of ALX3 (Homo sapiens, UniProt O95076 139-225, N203Q) (O95076 139-225 N203Q): as the sequence (O95076 139-225 N203S) above, with S65Q counted along it
# Chain of HOXA4 (Homo sapiens, UniProt Q00056 201-287, R217L) (Q00056 201-287 R217L): as the sequence (Q00056 201-287 W262F) above, with R17L, F62W counted along it
# Chain of NKX3-2 (Homo sapiens, UniProt P78367 192-278, P234S) (P78367 192-278 P234S): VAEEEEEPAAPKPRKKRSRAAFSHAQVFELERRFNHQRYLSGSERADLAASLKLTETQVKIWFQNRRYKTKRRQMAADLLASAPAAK
# Chain of NKX3-2 (Homo sapiens, UniProt P78367 192-278) (P78367 192-278): as the sequence (P78367 192-278 P234S) above, with S43P counted along it
# Chain of HOXC9 (Homo sapiens, UniProt P31274 178-260, K195R) (P31274 178-260 K195R): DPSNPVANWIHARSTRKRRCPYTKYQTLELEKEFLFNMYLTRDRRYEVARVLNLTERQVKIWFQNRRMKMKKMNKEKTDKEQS
# Chain of HOXC9 (Homo sapiens, UniProt P31274 178-260) (P31274 178-260): as the sequence (P31274 178-260 R222W) above, with W45R counted along it
# Chain of ALX4 (Q9H161 200-286 Q225E): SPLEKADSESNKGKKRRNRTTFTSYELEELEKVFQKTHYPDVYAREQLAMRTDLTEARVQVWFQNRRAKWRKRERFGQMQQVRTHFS
sequence,measurement,setting,value
ATTAAATA,binding signal,HOXB9 [1],"10.1 upbm affinity estimate (log intensity, higher = more binding, comparable within an allelic series)"
same,binding signal,PAX4 [2],"11.7 upbm affinity estimate (log intensity, higher = more binding, comparable within an allelic series)"
same,binding signal,PRRX1,"11.1 upbm affinity estimate (log intensity, higher = more binding, comparable within an allelic series)"
same,binding signal,HOXB6 [3],"10 upbm affinity estimate (log intensity, higher = more binding, comparable within an allelic series)"
same,binding signal,HOXB9 [4],"11.7 upbm affinity estimate (log intensity, higher = more binding, comparable within an allelic series)"
same,binding signal,ALX3 [5],"8.66 upbm affinity estimate (log intensity, higher = more binding, comparable within an allelic series)"
same,binding signal,HOXC9 [6],"12.5 upbm affinity estimate (log intensity, higher = more binding, comparable within an allelic series)"
same,binding signal,PAX4 [7],"10.8 upbm affinity estimate (log intensity, higher = more binding, comparable within an allelic series)"
same,binding signal,PAX4 [8],"11.1 upbm affinity estimate (log intensity, higher = more binding, comparable within an allelic series)"
same,binding signal,HOXB9 [9],"11.5 upbm affinity estimate (log intensity, higher = more binding, comparable within an allelic series)"
same,binding signal,HOXC9 [10],"11.1 upbm affinity estimate (log intensity, higher = more binding, comparable within an allelic series)"
same,binding signal,PAX4 [11],"11 upbm affinity estimate (log intensity, higher = more binding, comparable within an allelic series)"
same,binding signal,ALX3 [12],"8.86 upbm affinity estimate (log intensity, higher = more binding, comparable within an allelic series)"
TCAATAAA,binding signal,HOXB9 [1],"9.75 upbm affinity estimate (log intensity, higher = more binding, comparable within an allelic series)"
same,binding signal,HOXC10 [13],"12.2 upbm affinity estimate (log intensity, higher = more binding, comparable within an allelic series)"
same,binding signal,ALX4,"11.2 upbm affinity estimate (log intensity, higher = more binding, comparable within an allelic series)"
same,binding signal,HOXB9 [4],"11.8 upbm affinity estimate (log intensity, higher = more binding, comparable within an allelic series)"
same,binding signal,HOXD13 [14],"11 upbm affinity estimate (log intensity, higher = more binding, comparable within an allelic series)"
same,binding signal,HOXD13 [15],"12 upbm affinity estimate (log intensity, higher = more binding, comparable within an allelic series)"
same,binding signal,HOXC10 [16],"11.6 upbm affinity estimate (log intensity, higher = more binding, comparable within an allelic series)"
same,binding signal,HOXD13 [17],"11.7 upbm affinity estimate (log intensity, higher = more binding, comparable within an allelic series)"
same,binding signal,HOXB9 [9],"11.5 upbm affinity estimate (log intensity, higher = more binding, comparable within an allelic series)"
same,binding signal,HOXC9 [10],"11.3 upbm affinity estimate (log intensity, higher = more binding, comparable within an allelic series)"
GGTCGTTA,binding signal,HOXB9 [1],"9.98 upbm affinity estimate (log intensity, higher = more binding, comparable within an allelic series)"
same,binding signal,HOXC10 [13],"12.2 upbm affinity estimate (log intensity, higher = more binding, comparable within an allelic series)"
same,binding signal,HOXC10 [16],"12.2 upbm affinity estimate (log intensity, higher = more binding, comparable within an allelic series)"
GCCTTCCC,binding signal,HOXB9 [1],"8.39 upbm affinity estimate (log intensity, higher = more binding, comparable within an allelic series)"
same,binding signal,HOXC9 [18],"9.49 upbm affinity estimate (log intensity, higher = more binding, comparable within an allelic series)"
same,binding signal,HOXB9 [4],"8.31 upbm affinity estimate (log intensity, higher = more binding, comparable within an allelic series)"
same,binding signal,HOXC9 [19],"9.55 upbm affinity estimate (log intensity, higher = more binding, comparable within an allelic series)"
same,binding signal,HOXC9 [6],"9.63 upbm affinity estimate (log intensity, higher = more binding, comparable within an allelic series)"
same,binding signal,PROP1 [20],"6.64 upbm affinity estimate (log intensity, higher = more binding, comparable within an allelic series)"
same,binding signal,PROP1 [21],"6.59 upbm affinity estimate (log intensity, higher = more binding, comparable within an allelic series)"
same,binding signal,HOXB9 [9],"8.38 upbm affinity estimate (log intensity, higher = more binding, comparable within an allelic series)"
same,binding signal,HOXC9 [10],"9.61 upbm affinity estimate (log intensity, higher = more binding, comparable within an allelic series)"
same,binding signal,PROP1 [22],"6.59 upbm affinity estimate (log intensity, higher = more binding, comparable within an allelic series)"
GGCAGACC,binding signal,HOXB9 [1],"8.55 upbm affinity estimate (log intensity, higher = more binding, comparable within an allelic series)"
same,binding signal,HOXC10 [13],"10.1 upbm affinity estimate (log intensity, higher = more binding, comparable within an allelic series)"
same,binding signal,HOXB9 [4],"8.57 upbm affinity estimate (log intensity, higher = more binding, comparable within an allelic series)"
same,binding signal,HOXC10 [16],"10.1 upbm affinity estimate (log intensity, higher = more binding, comparable within an allelic series)"
same,binding signal,HOXB9 [9],"8.65 upbm affinity estimate (log intensity, higher = more binding, comparable within an allelic series)"
same,binding signal,NKX3-2 [23],"10.4 upbm affinity estimate (log intensity, higher = more binding, comparable within an allelic series)"
same,binding signal,NKX3-2 [24],"10.3 upbm affinity estimate (log intensity, higher = more binding, comparable within an allelic series)"
GGTGGAGA,binding signal,HOXB9 [1],"8.58 upbm affinity estimate (log intensity, higher = more binding, comparable within an allelic series)"
same,binding signal,HOXB6 [3],"9.03 upbm affinity estimate (log intensity, higher = more binding, comparable within an allelic series)"
same,binding signal,HOXB9 [4],"8.51 upbm affinity estimate (log intensity, higher = more binding, comparable within an allelic series)"
same,binding signal,PROP1 [20],"6.89 upbm affinity estimate (log intensity, higher = more binding, comparable within an allelic series)"
same,binding signal,PROP1 [21],"6.82 upbm affinity estimate (log intensity, higher = more binding, comparable within an allelic series)"
same,binding signal,HOXB9 [9],"8.56 upbm affinity estimate (log intensity, higher = more binding, comparable within an allelic series)"
same,binding signal,PROP1 [22],"6.65 upbm affinity estimate (log intensity, higher = more binding, comparable within an allelic series)"
same,binding signal,HOXB6 [25],"9.09 upbm affinity estimate (log intensity, higher = more binding, comparable within an allelic series)"
ATTAATAC,binding signal,HOXB9 [1],"10.1 upbm affinity estimate (log intensity, higher = more binding, comparable within an allelic series)"
same,binding signal,PAX4 [2],"11.8 upbm affinity estimate (log intensity, higher = more binding, comparable within an allelic series)"
same,binding signal,PAX4 [26],"12.2 upbm affinity estimate (log intensity, higher = more binding, comparable within an allelic series)"
same,binding signal,HOXB6 [3],"10.1 upbm affinity estimate (log intensity, higher = more binding, comparable within an allelic series)"
same,binding signal,PAX4 [27],"11.8 upbm affinity estimate (log intensity, higher = more binding, comparable within an allelic series)"
same,binding signal,PAX4 [7],"10.6 upbm affinity estimate (log intensity, higher = more binding, comparable within an allelic series)"
same,binding signal,PAX4 [8],"11.1 upbm affinity estimate (log intensity, higher = more binding, comparable within an allelic series)"
same,binding signal,PAX4 [11],"11.1 upbm affinity estimate (log intensity, higher = more binding, comparable within an allelic series)"
AATTACCA,binding signal,HOXB9 [1],"10.1 upbm affinity estimate (log intensity, higher = more binding, comparable within an allelic series)"
same,binding signal,HOXA7 [28],"11.2 upbm affinity estimate (log intensity, higher = more binding, comparable within an allelic series)"
same,binding signal,PRRX1,"11.1 upbm affinity estimate (log intensity, higher = more binding, comparable within an allelic series)"
same,binding signal,HOXB6 [3],"9.98 upbm affinity estimate (log intensity, higher = more binding, comparable within an allelic series)"
same,binding signal,HOXA4 [29],"11.9 upbm affinity estimate (log intensity, higher = more binding, comparable within an allelic series)"
same,binding signal,MSX2,"12.2 upbm affinity estimate (log intensity, higher = more binding, comparable within an allelic series)"
same,binding signal,HOXA7 [30],"8.87 upbm affinity estimate (log intensity, higher = more binding, comparable within an allelic series)"
same,binding signal,HOXA4 [31],"11.4 upbm affinity estimate (log intensity, higher = more binding, comparable within an allelic series)"
same,binding signal,HOXB6 [25],"11.7 upbm affinity estimate (log intensity, higher = more binding, comparable within an allelic series)"
CTATAAAC,binding signal,HOXB9 [1],"9.58 upbm affinity estimate (log intensity, higher = more binding, comparable within an allelic series)"
same,binding signal,HOXA7 [28],"9.84 upbm affinity estimate (log intensity, higher = more binding, comparable within an allelic series)"
same,binding signal,HOXB9 [4],"11.5 upbm affinity estimate (log intensity, higher = more binding, comparable within an allelic series)"
same,binding signal,HOXD13 [14],"10.9 upbm affinity estimate (log intensity, higher = more binding, comparable within an allelic series)"
same,binding signal,HOXD13 [15],"12.2 upbm affinity estimate (log intensity, higher = more binding, comparable within an allelic series)"
same,binding signal,HOXD13 [17],"12 upbm affinity estimate (log intensity, higher = more binding, comparable within an allelic series)"
same,binding signal,HOXB9 [9],"11.2 upbm affinity estimate (log intensity, higher = more binding, comparable within an allelic series)"
same,binding signal,HOXA7 [30],"8.92 upbm affinity estimate (log intensity, higher = more binding, comparable within an allelic series)"
